Laboratory results reported in PubChem BioAssay AID2599 (Sanford-Burnham Center for Chemical Genomics, 2010).
In all, about 330,000 compounds went through this assay and about 5,800 (1.8%) were called active.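 Rule for the calls: active = inhibition above about 50% at the single tested dose (limit read from the data); inactive = the rest.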 The entries come from a sample that favours actives as a whole.

Biological target: Sentrin-specific protease 6 (Homo sapiens) (UniProt Q9GZR1)
Assay: SENP6 protease inhibitors, primary screen, biochemical, luminescence, uHTS (AID 2599);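 note: plate controls were DMSO wells with enzyme for no effect and DMSO wells lacking enzyme for full effect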
Settings: Recombinant SENP6 catalytic domain, aminoluciferin luminescence; at 10 µM; hits give high values

Chain of Sentrin-specific protease 6 (Homo sapiens) (Q9GZR1 628-1112 limits assumed): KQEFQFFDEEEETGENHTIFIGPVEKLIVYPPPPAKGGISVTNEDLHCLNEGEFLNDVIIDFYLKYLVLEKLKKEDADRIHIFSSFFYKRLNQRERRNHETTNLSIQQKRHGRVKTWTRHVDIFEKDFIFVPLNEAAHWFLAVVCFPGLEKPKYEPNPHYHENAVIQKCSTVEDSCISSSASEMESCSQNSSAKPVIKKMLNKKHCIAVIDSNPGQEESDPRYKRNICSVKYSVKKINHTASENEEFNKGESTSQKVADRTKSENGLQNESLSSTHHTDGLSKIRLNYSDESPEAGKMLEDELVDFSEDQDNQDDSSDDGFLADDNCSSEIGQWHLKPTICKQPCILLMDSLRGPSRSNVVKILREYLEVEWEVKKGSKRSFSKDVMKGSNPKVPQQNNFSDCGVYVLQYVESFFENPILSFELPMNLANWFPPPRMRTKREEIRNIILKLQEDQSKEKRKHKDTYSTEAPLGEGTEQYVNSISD

inhibition, inactive:
CCOC(=O)C1C(c2ccc(OC)c(OC)c2)c2c([nH][nH]c2=O)CC1(C)O (stereo not drawn) -17.3%
CC(=O)Nc1ccccc1NC(=O)c1cc(C)cc(C)c1 3.76%
Cc1nnc(NC(=O)/C=C/c2ccco2)s1 -18.6%
Cc1nnc(CN(C)Cc2cn[nH]c2-c2ccc(-c3ccccc3)cc2)o1 -1.7%
Cc1cccc(NS(=O)(=O)c2ccc(C)c(C(N)=O)c2)c1 -6.03%
O=C(Nn1c(-c2ccc(Cl)cc2)nc2ccccc2c1=O)c1cccnc1Cl 1.41%
COc1ccc(-c2csc(NC(=O)COC(=O)Cc3ccc(Cl)cc3Cl)n2)cc1 20.8%
CCCn1nnnc1NCc1ccc(OC)cc1 -1.58%
C=C(C)CSc1nc(N)c2c3c(sc2n1)CCC3 1.28%
O=C(c1ccc(OC2CCN(C/C=C/c3ccc(F)cc3)CC2)cc1)N1CCCCC1 0.618%
CCCCc1cc(=O)oc2cc(C)cc(OCc3nn[nH]n3)c12 -1.99%
CNC(=S)Nc1ccc([N+](=O)[O-])cc1 -24.9%
CCOC(=O)Cc1ncccc1C(=O)Nc1ccc(OC)cc1 10.7%
O=C(O)C1OC(C(=O)O)C2C1C(F)(F)C2(F)F (stereo not drawn) -10.3%
COc1cc(NC(=O)c2ccc3c(c2)OCO3)ccc1NC(=O)c1cccs1 -45.6%
CCCCN(CC)CCNC(=O)CCNC(=O)Cn1ccc2ccccc2c1=O -9.66%
CC(C)[C@H](NC(=O)N1CC(=O)Nc2ccccc21)C(=O)N[C@@H](Cc1c[nH]c2ccccc12)C(=O)O -5.26%
Cc1noc(C)c1/C=N/Nc1ccc2ccccc2n1 -42.7%
COc1ccc(/C=N/NC(=O)c2cc(-c3cccc(C)c3)nc3ccccc23)cc1O 4.88%
O=C(Nc1ccc2c(c1)CCC2)c1cccc(S(=O)(=O)N2CCN(c3ccc(F)cc3)CC2)c1 -2.68%
O=C(Nc1ccccc1Cl)O/N=C(/c1ccccc1)c1ccccn1 5.09%
CC(Oc1cccc(Cl)c1)C(=O)NC1CC(C)(C)NC(C)(C)C1 (stereo not drawn) 0.854%
Cc1nnc(Nc2ccccc2F)s1 8.06%
COC(=O)CCSc1nccn1Cc1ccccc1 -11%
Cc1ccccc1CSc1nnc(-c2ccccn2)n1N 7.46%
Cc1ccnc(N2C(=O)c3ccc([N+](=O)[O-])cc3C2=O)c1 -9.97%
Cc1nc(NC(=O)c2cccc(Cl)c2)sc1-c1csc(Nc2cccc(Cl)c2)n1 20%
Cc1cc2nc(SCCN3CCOCC3)[nH]c2cc1C 1.61%
N#C/C(=C(/O)COC(=O)COc1ccc(Cl)cc1)c1nc2ccccc2[nH]1 -13.3%
Cc1cc(C)cc(NC(=O)N2CCCCCCC2)c1 -8.39%
COc1ccc(/C=N/OCC(=O)N(Cc2ccccc2)c2ccccc2C(=O)O)cc1 -17.2%
O=C(COc1ccc([N+](=O)[O-])cc1Cl)Nc1ccc2[nH]c(=O)[nH]c2c1 -8.3%
CC(C)CN(Cc1c(O)ccc2c(=O)c(-c3ccccc3)coc12)CC(C)C -12.1%
O=C(O)CC/C(=C\c1cc2c(cc1Br)OCO2)c1nc2ccccc2s1 -4.31%
Cc1cccc(NC(=O)Nc2ccc3c(c2)OCO3)n1 -17.4%
Cc1ccccc1Nc1nc(-c2cccnc2)cs1 47.4%
COc1ccc(C(=O)NCC2CCCCC2)cc1S(=O)(=O)N1CCCC1 -0.795%
O=C(/C=C/Sc1ncn[nH]1)c1ccc(Cl)cc1 -14.2%
O=C(Nc1cccc(C(=O)N2CCCC2)c1)c1ccccc1 -14.4%
O=C(CC(c1ccccc1)c1ccccc1)NCC(O)c1ccc([N+](=O)[O-])cc1 (stereo not drawn) -31.1%
Cc1cccc(CSc2nc3c(c(=O)n2C)SCC3)c1 21.2%
Cc1ccc(C)c(S(=O)(=O)N2CCN(C(=O)Nc3ccccc3)CC2)c1 -12.7%
Cc1ccc(C(=O)Nc2ccc3c(c2)OCCO3)cc1S(=O)(=O)N1CCOCC1 7.66%
O=C(NNc1cc(Cl)cc(Cl)c1)c1c(F)cccc1Cl -9.66%
O=C(CSc1ccccn1)Nc1nc2c(ccc3ccccc32)s1 -10.2%
COc1ccc(-c2[nH]nc(-c3ccccc3)c2-c2nc3ccccc3[nH]2)cc1 -1.01%
COc1ccccc1C(=O)NNC(=O)c1ccc(NC(=O)c2ccccc2)cc1 5.14%
COc1cccc(NC(=O)Cn2cnc3sc(C)c(S(=O)(=O)N4CCN(C)CC4)c3c2=O)c1 10.7%
CN1CCN(C(=O)/C(=C\c2cccs2)NC(=O)c2cccs2)CC1 -14.6%
Cc1cc(C)nc(NC(=O)c2cccc([N+](=O)[O-])c2)c1 -34.1%
CCn1c(=O)n(CC)c2cc(N3CCCC3)c(NC(=O)c3ccccc3Br)cc21 7.04%
COc1cccc(-n2nc(C(=O)N3CCN(Cc4ccccc4)CC3)c3ccccc3c2=O)c1 -0.104%
O=[N+]([O-])c1ccc(N/N=C/c2ccccc2)cc1 0.552%
COc1ccc(C2=NOC(COC(=O)c3ccc4ccccc4n3)C2)cc1 (stereo not drawn) -7.77%
CC1COC2C(O1)N(S(C)(=O)=O)CCN2S(C)(=O)=O (stereo not drawn) -1.6%
O=C(c1cnccn1)N1CCN(S(=O)(=O)c2cccc(Cl)c2)CC1 -6.78%
CC(NC(=S)Nc1ccc(S(N)(=O)=O)cc1)c1ccc2c(c1)OCO2 (stereo not drawn) 7%
Cc1cccc(OCC(=O)Nc2ccc(C(=O)O)cc2NC(=O)COc2cccc(C)c2)c1 10.8%
O=C(COC(=O)c1n[nH]c2ccccc12)Nc1ccccc1Br -4.53%
CCCn1c(CCNc2nc(-c3ccc(OC)cc3)cs2)nc2ccccc21 1.04%
CN1CCN(c2ccc(NC(=O)c3ccc4c(c3)OCCO4)cc2Cl)CC1 3.53%
CCOc1ccc(CN2CCN(Cc3ccc4cc(F)ccc4n3)CC2CCO)cc1 (stereo not drawn) 9.04%
O=c1[nH]n(-c2ccc([N+](=O)[O-])cc2)c(=O)c2ccccc12 -18.2%
CC(C)CCNC(=O)Cn1c(=O)oc2cc(S(=O)(=O)N3CC(C)CC(C)C3)ccc21 (stereo not drawn) 2.44%
COc1ccc(OC)c(S(=O)(=O)Nc2c(C)nn(C)c2C)c1 -2.99%
CCOC(=O)C(CC)Sc1ncnc2c1nnn2-c1ccc(F)cc1 (stereo not drawn) -3.73%
CNC(=O)c1cc2c(ccc3ccccc32)oc1=N 6.2%
COC(=O)c1c(NC(=O)COc2ccc(Cl)cc2Cl)sc2c1CC(C)(C)NC2(C)C -10.5%
c1ccc(-n2nc3ccccc3n2)cc1 -28.4%
Cc1cccc(Nc2ccccc2C(=O)NCc2ccco2)c1C 2.61%
O=C1CSc2ccc(C(=O)NCc3ccccn3)cc2N1 0.274%
COc1ccc(NC(=O)C2CCCN(S(=O)(=O)c3cccc4cccnc34)C2)cc1 (stereo not drawn) -2.53%
CCOC(=O)c1cccc(NC(=O)CCOc2ccccc2)c1 -8.69%
COc1ccc(OCC(=O)Nc2nnc(-c3ccco3)s2)cc1 -16.6%
O=C(Nc1ccc(NC(=O)c2ccc3c(c2)OCO3)cc1)c1cccc(Cl)c1 -11.5%
Cc1ccc(C23CC4CC(CC(C(=O)NCC(=O)O)(C4)C2)C3)cc1 -30.4%
O=C(Nc1ccnn1C1CCN(Cc2cccc(OCCO)c2)CC1)C1CCCC1 -17.8%
CSc1cccc(NC(=O)CSc2ccccc2)c1 -11%
Cc1sc2ncn(CC(=O)NCCCC(=O)NCc3ccc(F)cc3)c(=O)c2c1C -35.1%

inhibition, active:
CC(=O)N1C(=O)/C(=C2\SC(=S)N(NC(=O)c3ccc(O)cc3)C2=O)c2ccccc21 80.2%
O=C(O)c1cccc(N=NN2CCCCCC2)c1 90.2%
CSc1ccc(/C=N/NC(=O)c2cccc(Cl)c2)cc1 94.4%
Cc1ccc(S(=O)(=O)Nc2nc3ccccc3nc2N2CCc3ccccc3C2)cc1 72.3%
Cc1cc(C(=O)N/N=C/c2ccc(N3CCOCC3)cc2)c(C)o1 84.3%
O=C(N/N=C/c1cccnc1)c1cc2ccccc2cc1O 54.6%
CCn1nccc1C(=O)Nc1ccc(Cl)c(Cl)c1 76.6%
O=C(COc1ccc2oc3c(c2c1)CCCC3)Nc1ccccn1 56.4%
Nc1ccc2nn(-c3ccc(Cl)cc3)nc2c1 95%
CC(=O)Nc1cccc(C(=O)OCC(=O)c2ccc3c(c2)OCO3)c1 83.6%
C(=N\Nc1ccc2ccccc2n1)/c1ccc2c(c1)OCO2 91.4%
O=C(CSC(=S)N1CCOCC1)c1ccccc1 60.8%
O=C(O)c1ccc(N/N=C/c2ccc3ncccc3c2)cc1 101%
CCC(=O)Nc1ccc2nn(-c3ccc(F)cc3)nc2c1 76.9%
O=C(Nc1ncc([N+](=O)[O-])s1)C1COc2ccccc2O1 (stereo not drawn) 97.8%
Cc1ccc(O)c(CNc2nc3ccccc3n2C)c1 51.5%
Brc1ccc2nc(N3CCCC3)sc2c1 75.4%
COc1cccc2sc(Nc3nc(C)c(C(C)=O)s3)nc12 87.8%
Cn1c(-c2ccc(C(=O)c3ccccc3)s2)nc2ccccc21 68.7%
